# Screen size: about 340,000 compounds; about 3,300 (0.97%) were called active. The sample holds actives, similar compounds and a random draw of the others, so the mix is not that of the screen. Values without a mark were called inactive.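 Rule for the calls: active = mean activation above about 17%, with every replicate also reaching it (limit read from the data, passing the limit was not always enough); inconclusive = only one of the two conditions met; inactive = the rest.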
# Biological target: Protein FosB (Mus musculus) (UniProt P13346)
# Sequence (P13346 whole entry, looked up): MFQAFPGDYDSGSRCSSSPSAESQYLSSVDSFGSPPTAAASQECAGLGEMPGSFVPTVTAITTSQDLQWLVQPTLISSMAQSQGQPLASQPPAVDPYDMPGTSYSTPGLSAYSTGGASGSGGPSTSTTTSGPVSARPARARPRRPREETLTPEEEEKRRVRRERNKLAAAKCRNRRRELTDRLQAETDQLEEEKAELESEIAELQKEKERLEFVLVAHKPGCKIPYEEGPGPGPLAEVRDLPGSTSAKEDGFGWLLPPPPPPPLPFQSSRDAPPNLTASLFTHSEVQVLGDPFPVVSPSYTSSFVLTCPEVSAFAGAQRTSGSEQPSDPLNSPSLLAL
# Assay: activators of delta FosB homodimer, primary screen, biochemical, fluorescence polarization, TAMRA-CDK5 oligo, single point (AID 493131);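 note: fluorescence polarization rise as delta FosB binds a TAMRA Cdk5 AP-1 oligo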
# Conditions: purified delta FosB, at 25 µM, active compounds read high, percent of positive-control signal above neutral wells
row,Structure (SMILES),activation
1,COc1ccc(-c2cc(=O)c3c(O)cc(O[C@@H]4O[C@H](CO[C@@H]5O[C@@H](C)[C@H](O)[C@@H](O)[C@H]5O)[C@@H](O)[C@H](O)[C@H]4O)cc3o2)cc1O,74.8% (active)
2,CC1=C(C(=O)OCc2ccccc2)C(c2ccc(C(F)(F)F)cc2)NC(=O)N1CCCCCC(=O)O (centres undefined),-6.43%
3,O=[N+]([O-])c1ccc(N2CCN(c3ccc(O)cc3)CC2)c(Cl)c1,-9.93%
4,CCOc1ccc(NC(=O)CSc2ncnc3c2sc2ccccc23)cc1,-0.561%
5,C#CCOCCOCCOCCNc1nc(N2CCN(C(=O)C([C@@H](C)O)n3cc([C@@H](N)CCCCN)nn3)CC2)nc(N2CCN(C(=O)[C@H](CCCCN)n3cc(CN)nn3)CC2)n1 (some centres undefined),31.3% (active)
6,CCc1ccc2nc(N(CCCN(C)C)C(=O)c3ccc4c(c3)OCCO4)sc2c1,-10.5%
7,CC(C)Cn1c(N)c(C(=O)COC(=O)CN2C(=O)C3CC=CCC3C2=O)c(=O)n(C)c1=O (centres undefined),-11.5%
8,COc1cc2[nH]c(=O)n(Cc3ccc(C(=O)NC4CCN(Cc5ccccc5)CC4)cc3)c(=O)c2cc1OC,40.7% (active)
9,CCN(CC)C(=O)C(=O)c1cn(CC(=O)NCc2ccc3c(c2)OCO3)c2ccccc12,-0.7%
10,CS(=O)(=O)c1ccc(-c2nnn(CC(=O)Nc3ccc4c(c3)OCCO4)n2)cc1,37.1% (active)
11,O=C(CCc1nnc(CCCCc2ccccc2)o1)NC(c1cccnc1)C(F)(F)F (centres undefined),-5.13%
12,COc1ccc(CCNC(=O)c2nnc(CS(=O)(=O)c3ccccc3)o2)cc1OC,-8.02%
13,Nc1nc(SCC(=O)Nc2cc(C(F)(F)F)ccc2Cl)[nH]c(=O)c1NC(=O)c1ccco1,48.3% (active)
14,CCOc1ccc2[nH]c(C(=O)N/N=C/c3cccc(OC)c3OC)cc2c1,-5.75%
15,COc1cccc(N2CC(NS(=O)(=O)c3cccs3)CC2=O)c1 (centres undefined),0.171%
16,COc1ccc(CCNC(=O)CSc2nc3[nH]ncc3c(=O)n2-c2cccc(C(F)(F)F)c2)cc1OC,0.114%
17,O=C(Nc1ccc(C(=O)NCc2ccccc2Cl)cc1)C1=CSCCO1,-4.85%
18,O=C(COc1ccc(/C=N/NC(=O)c2ccc(O)cc2)cc1)Nc1ccc([N+](=O)[O-])cc1,-4.3%
19,COC(=O)c1ccc(NC(=O)CSc2nc(N)c(NC(=O)c3ccc(Br)o3)c(=O)[nH]2)cc1,10.1%
20,CCOC(=O)c1ccc(NC(=O)C2CC(=O)Nc3nc4ccccc4n32)cc1 (centres undefined),7.67%
21,O=C(NCc1ccccc1)C1CCCN(S(=O)(=O)c2cccs2)C1 (centres undefined),-3.74%
22,O=c1c2ccccc2oc2nc3n(c(=O)c12)CCCS3,-28.8%
23,O=C(Cc1ccccc1)Nc1cccc(C(=O)N/N=C/c2ccco2)c1,-7.68%

row,Structure (SMILES),activation
1,CCOc1ccccc1NC(=O)Cn1ncc2ccc([N+](=O)[O-])cc21,-5.27%
2,Cc1ccc(C(=O)NNC(=O)c2ccc3c(c2)OCCO3)cc1,-13%
3,Cc1ccc(OCC(=O)Nc2ccccc2C(=O)NC2CC2)cc1,-7.85%
4,Cn1nnc(NC(=S)NC(=O)c2ccccc2)n1,-9.58%
5,O=C(CSCc1ccc([N+](=O)[O-])cc1)Nc1cccc(C(=O)Nc2ccccc2C(=O)O)c1,-3.8%
6,CCOc1ccc2nc(NC(=O)c3cc([N+](=O)[O-])ccc3N3CCOCC3)sc2c1,26.6% (active)
7,Cc1ccc(C)c(NC(=O)C(OC(=O)c2ccc(C)s2)c2ccccc2)c1 (centres undefined),23.6% (active)
8,COC(=O)c1ccc(C2C(Oc3ccccc3C)C(=O)N2CCc2ccc(OC)c(OC)c2)cc1 (centres undefined),-14.8%
9,COc1ccc(N2CCN(C(=O)[C@@H](NC(=O)c3cc(OC)cc(OC)c3)C(C)C)CC2)cc1,-9.58%
10,O=C(COCc1cc(-c2ccc3c(c2)OCO3)on1)N1CCN(c2cccc(Cl)c2)CC1,-10.2%
11,C=CCc1ccccc1OCC(O)CN1CCN(CCO)CC1 (centres undefined),-2.68%
12,Nc1nc(NCCCN2CCOCC2)nc(Nc2ccccc2)c1[N+](=O)[O-],4.67%
13,NC(N)=Nc1nc2ccc(Br)cc2c(=O)[nH]1,42.4% (active)
14,COc1ccc(S(=O)(=O)N(C)CC(=O)Nc2ccc3c(c2)OCCO3)cc1OC,-3.7%
15,c1ccc(CN2CCC(N=C3NN=C(c4ccc5c(c4)OCCO5)CS3)CC2)cc1,18.3% (active)
16,Oc1ccc(C2Nc3cccc4cccc(c34)N2)cc1,58.9% (active)
17,N#Cc1ccccc1S(=O)(=O)N1CCN(C(=O)c2cc(-c3ccccc3)nn2-c2ccccc2)CC1,1.25%
18,Cc1ccc(SCC(=O)Nc2ccc3c(c2)OCCO3)cc1,-1.62%
19,CN1CCN(c2nc(Nc3ccc(O)cc3)nc3ccccc23)CC1,10.9%
20,COc1cc(C(=S)NCc2ccccc2)cc(Br)c1O,-3.42%
21,Cc1ccc(-c2cnc(NC(=O)CCC(=O)N(C)Cc3ccccc3)n2C)cc1,-2.74%
22,N#Cc1c(/N=C/N2CCCC2)oc(-c2ccccc2)c1-c1ccccc1,-4.67%
23,O=C(Nc1ccc(S(=O)(=O)N2CCc3ccccc3C2)cc1)c1ccccc1,25.5% (active)

row,Structure (SMILES),activation
1,COC(=O)c1ccc(C(=O)Nc2cc(Cl)ccc2Cl)cc1NC(=O)c1ccccc1C,-4.76%
2,COc1ccc(-c2cc3ncccc3cn2)cc1,-21.2%
3,Cc1ccc2c(c1)C1CN(C)CCC1N2C(=S)Nc1ccc(OC(F)F)cc1 (centres undefined),-5.28%
4,O=C(NCc1ccco1)c1cc2sccc2n1Cc1ccc(F)cc1,-6.3%
5,COc1ccc2oc(C(=O)OCC(=O)N(CC(C)C)c3c(N)n(Cc4ccccc4)c(=O)[nH]c3=O)c(C)c2c1,3.39%
6,Cc1ccc(-c2cc(C(=O)NCc3cn(C)nc3C)c3cc(Br)ccc3n2)cc1,36.8% (active)
7,COc1cccc(NC(=O)CN(C)C(=O)Cc2ccc(Cl)cc2Cl)c1,-4.55%
8,COc1ccc2c(c1)c(=O)c(C(=O)c1ccc(Cl)cc1)cn2CC(=O)Nc1ccc(F)cc1,101% (active)
9,COCCOC(=O)C1=C(C)Nc2nc(C)nn2C1c1ccccc1 (centres undefined),-7.61%
10,COc1ccc2nc(C)cc(Nc3cccc(C(=O)O)c3)c2c1,-0.297%
11,C#CCOCCOCCOCCNc1nc(N2CCN(C(=O)[C@H](Cc3ccc(O)cc3)n3cc(C(N)CC(C)C)nn3)CC2)nc(N2CCN(C(=O)[C@H](CCC(=O)O)n3cc(C(N)[C@H](C)CC)nn3)CC2)n1 (some centres undefined),2.04%
12,CCOc1ccc(N(C)S(=O)(=O)c2cnc[nH]2)cc1,-0.199%
13,O=C(Nc1c[nH]c(=O)[nH]c1=O)OCc1ccccc1,1.77%
14,O=C(NCCCn1ccnc1)C1CCCN(S(=O)(=O)c2cc(Cl)ccc2Cl)C1 (centres undefined),-4.73%
15,COc1cc(-c2nnc(Cn3cc(C(F)(F)F)ccc3=O)o2)cc(OC)c1OC,-9.47%
16,O=C(N/C(=C\c1ccc([N+](=O)[O-])cc1)C(=O)N1CCCCC1)c1ccco1,-1.72%
17,O=C(COc1ccccc1Cl)Nc1ccc(C(=O)c2ccc(C(=O)O)cc2)cc1,-0.74%
18,COc1ccc(-c2cc(=O)oc3cc(OC(C)C(=O)Nc4ccc(CN5CCOCC5)cc4)ccc23)cc1 (centres undefined),28.5% (active)
19,CC(C)Sc1nc(N)nc2c1ncn2C1OC(CO)C(O)C1O (centres undefined),-4.1%
20,C[C@@H]1O[C@@H](OC[C@H]2O[C@@H](Oc3c(-c4ccc(O)cc4)oc4cc(O)cc(O)c4c3=O)[C@H](O)[C@@H](O)[C@@H]2O)[C@H](O)[C@H](O)[C@H]1O,-1.58%
21,O=C(COc1ccccc1)Nc1nonc1NC(=O)COc1ccccc1,1.39%
22,O=C(Nc1ccccc1)c1ccc(NC(=O)c2cccs2)cc1,19% (active)
23,CS(=O)(=O)N(CC(=O)N1CCCC1)Cc1ccccc1,-9%

row,Structure (SMILES),activation
1,COc1ccccc1CNC(=O)c1cc(=O)c2ccccc2o1,-8.74%
2,CC1(C)CC2CC(C)(CN2c2ncnc3ccc(Br)cc23)C1 (centres undefined),-14.7%
3,COc1ccc(C(=O)Nc2cc(C)c(NC(=O)c3ccccc3OC)cn2)cc1,-13.9%
4,CCOc1ccc(S(=O)(=O)NCCC(=O)NCC(C)(C)N2CCOCC2)cc1,-1.62%
5,CC1C(=O)Nc2ccccc2N1C(=O)c1ccc(F)cc1F (centres undefined),1.98%
6,CCSc1ccccc1C(=O)Nc1ccc2c(c1)OCO2,0.935%
7,CCOC(=O)c1cc(=O)c2ccc(OCc3ccccc3)cc2o1,-2.05%
8,CC(C)C(NC(=O)c1cccc(S(=O)(=O)N2CCOCC2)c1)C(=O)NCCc1ccccn1 (centres undefined),-1.29%
9,CCOC(=O)CCC(NC(=O)c1ccc(CNc2nc3cc(C(F)(F)F)ccc3nc2C(=O)OCC)cc1)C(=O)OCC (centres undefined),-4.97%
10,CC(NC(=O)CCCC1CCCCC1)c1ccc(S(N)(=O)=O)cc1 (centres undefined),-18.3%
11,CC(Sc1nc(-c2ccccc2)cc(C(F)(F)F)n1)C(=O)Nc1ccc2c(c1)OCO2 (centres undefined),30.4% (active)
12,COc1ccccc1N1CCN(C(=O)c2cc(=O)c3cc(C)cc(C)c3o2)CC1,-12.4%
13,S=C(NCc1ccc2c(c1)OCO2)NCc1ccco1,-2.47%
14,Brc1ccccc1C1Nc2cccc3cccc(c23)N1,-8.49%
15,Cc1ccc2occ(/C=N/NC(=O)c3ccccc3C)c(=O)c2c1,-9.18%
16,COc1cccc(NC(=O)Cn2c3ccc(F)cc3c3nc4n(c(=O)c32)CCS4)c1,20.4% (active)
17,CSc1nc2c(c(=O)[nH]1)C(c1cccc(Cl)c1Cl)CC(=O)N2 (centres undefined),-2.19%
18,Cc1cccc(Nc2nc(NCCO)nc(N3CCCC3)n2)c1,2.75%
19,COc1ccc(OCC(O)CN(C)C(=O)C(C)Oc2ccccc2)cc1 (centres undefined),4.24%
20,Cc1ccc(NC(=O)COc2ccc(/C=N\NC(=O)c3cccnc3)cc2)cc1C,82.7% (active)

# Source: PubChem BioAssay AID493131 (Broad Institute, 2011)
